The text below walks through data of the supplement of paper PMC10515830.

Counter-ions that a name gives are not always drawn.

Conditions in all cases: 10 µM; exposure time 6 h
The subject of assay [1] is Danio rerio larvae (5 dpf). The assay can be described thus: difference in excitability vs DMSO (percentage points); higher = more excitable than DMSO. In outline:
(§1)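 Wild-type 5 dpf zebrafish larvae in 96-well plates were given 100 µL egg water containing library compound at 10 µM final for 6 h. After 3 h of exposure, plates at 28.5 ℃ were photographed every 6 s during a 3-h programme of moving lines and 100 ms, 400Hz tones. Z-LaP Tracker (a DeepLabCut model) quantified each behaviour, averaged over 48 larvae per compound. Values are the compound mean minus the DMSO-vehicle control, in percentage points.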

The subject of assay [2] is Danio rerio larvae (5 dpf). Nature of the assay: difference in startle response vs DMSO (percentage points); higher = stronger startle than DMSO. In outline:
as §1

Assay [3] relates to Danio rerio larvae (5 dpf). Nature of the assay: difference in activity during first hour vs DMSO (percentage points); higher = more activity than DMSO. A digest of the protocol: as §1
The subject of assay [4] is Danio rerio larvae (5 dpf). The assay can be described thus: difference in habituation to acoustic stimuli vs DMSO (percentage points); higher = more habituation than DMSO. In outline:
as §1

Assay [5] relates to Danio rerio larvae (5 dpf). The assay can be described thus: difference in combined optomotor response to red, green and blue moving lines vs DMSO (percentage points); higher = stronger optomotor response than DMSO. A digest of the protocol: as §1

In turn, `C[C@]12CCC3=C4CCC(=O)C=C4CC[C@H]3[C@@H]1CC[C@@]2(O)CC#N` [Dienogest] showed a difference in excitability in assay [1] of 6.14. Moreover, the “difference in startle response” value in assay [2] was -3.1. Besides, in assay [3], the “difference in activity during first hour” value was determined as 11.2. For the same compound, the “difference in habituation to acoustic stimuli” value (from here on “difference in habituation”) in assay [4] is 4.78. Also, the difference in assay [5] is 1.22.
Turning to `COc1cc2nc(N3CCN(C(=O)C4CCCO4)CC3)nc(N)c2cc1OC` (stereo not given) [Terazosin (hydrochloride)], the difference in excitability in assay [1] was 18.5. Besides, the “difference in startle response” value in assay [2] came to 10.8. The “difference in activity during first hour” value in assay [3] is -10.2. The “difference in habituation” value in assay [4] was 1.1. Also, in assay [5], the difference was 13.9.
Compound `CCCCc1oc2ccccc2c1C(=O)c1cc(I)c(OCCN(CC)CC)c(I)c1` [Amiodarone (hydrochloride)] had a difference in excitability in assay [1] of 8.93. Also, in assay [2], the “difference in startle response” value is -3.14. Further, in assay [3], the “difference in activity during first hour” value was 8.93. Moreover, in assay [4], the “difference in habituation” value is -15.9. Moreover, in assay [5], the difference is -11.8.
Turning to `C[n+]1ccccc1/C=N/O` [Pralidoxime (chloride)], the difference in excitability in assay [1] was found to be 1.97. Also, the “difference in startle response” value in assay [2] was -3.28. In addition, the “difference in activity during first hour” value in assay [3] was 6.01. Besides, in assay [4], the “difference in habituation” value worked out at 2.57. For the same compound, the difference in assay [5] was found to be 1.74.
Regarding `O=C1C(O)=C([C@H]2CC[C@H](c3ccc(Cl)cc3)CC2)C(=O)c2ccccc21` [Atovaquone], the difference in excitability in assay [1] is -0.794. Further, the “difference in startle response” value in assay [2] was -0.517. In addition, the “difference in activity during first hour” value in assay [3] was -0.977. Also, the “difference in habituation” value in assay [4] is -6.16. In addition, the difference in assay [5] was -7.53.
On to `CN(C)CCC[C@@]1(c2ccc(F)cc2)OCc2cc(C#N)ccc21` [Escitalopram], for which the difference in excitability in assay [1] stood at 12.5. Besides, the “difference in startle response” value in assay [2] is -1.37. Also, the “difference in activity during first hour” value in assay [3] was -18.9. Besides, in assay [4], the “difference in habituation” value amounted to 1.61. Moreover, the difference in assay [5] came out at 1.8.
In the same order, the values of `CC(=O)O[C@H]1Cc2ccccc2N(C(N)=O)c2ccccc21` [Eslicarbazepine Acetate] are -1.41, -0.316, -0.636, -4.75 and -2.32.
`Cc1cccc(C)c1OCC(C)N` (stereo not given) [Mexiletine (hydrochloride)] had a difference in excitability in assay [1] of 9.5. Also, the “difference in startle response” value in assay [2] stood at 1.48. Further, the “difference in activity during first hour” value in assay [3] was -2.5. Also, in assay [4], the “difference in habituation” value was -10.3. In addition, the difference in assay [5] is 1.04.
Regarding `N#Cc1ccc(C(c2ccc(C#N)cc2)n2cncn2)cc1` [Letrozole], the difference in excitability in assay [1] was determined as 4.92. The “difference in startle response” value in assay [2] is -5.86. In addition, in assay [3], the “difference in activity during first hour” value is -6.93. Moreover, the “difference in habituation” value in assay [4] was -3.28. Further, the difference in assay [5] turned out to be 0.376.
Regarding `O=C(O[C@@H]1C[C@@H]2C[C@H]3C[C@H](C1)N2CC3=O)c1c[nH]c2ccccc12` [Dolasetron], in assay [1], the difference in excitability is 10.9. In addition, in assay [2], the “difference in startle response” value was -3.55. Moreover, the “difference in activity during first hour” value in assay [3] was 2.6. Further, in assay [4], the “difference in habituation” value turned out to be 7.35. The difference in assay [5] is 6.71.
For the compound `C#C[C@]1(O)CC[C@H]2[C@@H]3CCC4=CC(=O)CC[C@@H]4[C@H]3C(=C)C[C@@]21CC` [Etonogestrel], the difference in excitability in assay [1] was 12.2. In assay [2], the “difference in startle response” value was -2.36. For the same compound, in assay [3], the “difference in activity during first hour” value turned out to be 0.0241. Moreover, in assay [4], the “difference in habituation” value is -5.37. Moreover, the difference in assay [5] turned out to be 10.4.
On to `CN(C)CCCN1c2ccccc2CCc2ccccc21` [Imipramine (hydrochloride)], for which, in assay [1], the difference in excitability turned out to be 14.5. The “difference in startle response” value in assay [2] was -8.78. In addition, the “difference in activity during first hour” value in assay [3] was -16.4. The “difference in habituation” value in assay [4] was -11.2. In assay [5], the difference was -6.91.
In the same order, the values of `CC(C)OC(=O)[C@H](C)N[P@](=O)(OC[C@H]1O[C@@H](n2ccc(=O)[nH]c2=O)[C@](C)(F)[C@@H]1O)Oc1ccccc1` are -3.58, -4.12, 10, 1.16 and 6.56.
In the same order, the values of `C[C@]12CC[C@@H]3c4ccc(OS(=O)(=O)O)cc4CC[C@H]3[C@@H]1CCC2=O` [Estropipate] are 1.84, -3.42, -3.25, -2.86 and -4.79.
In turn, `CC(C)(O)c1ccccc1CC[C@@H](SCC1(CC(=O)O)CC1)c1cccc(/C=C/c2ccc3ccc(Cl)cc3n2)c1` [Montelukast (sodium salt)] returned a difference in excitability in assay [1] of 10.4. Further, in assay [2], the “difference in startle response” value was found to be 2.54. In addition, the “difference in activity during first hour” value in assay [3] is -3.93. The “difference in habituation” value in assay [4] is 1.58. In addition, in assay [5], the difference amounted to 3.42.
In the same order, the values of `CC(C)(C)c1nc(-c2cccc(NS(=O)(=O)c3c(F)cccc3F)c2F)c(-c2ccnc(N)n2)s1` [Dabrafenib] are 1.22, 0.607, 3.67, -5.97 and -1.51.
Turning to `C=C1/C(=C\C=C2/CCC[C@]3(C)[C@@H]([C@H](C)/C=C/[C@H](C)C(C)C)CC[C@@H]23)C[C@@H](O)C[C@@H]1O` [1-hydroxy Vitamin D2], in assay [1], the difference in excitability stood at 1.72. Moreover, the “difference in startle response” value in assay [2] was -1.97. Further, the “difference in activity during first hour” value in assay [3] is 2.97. In assay [4], the “difference in habituation” value was determined as 0.874. Moreover, in assay [5], the difference was found to be 6.19.
Regarding `OC[C@H]1O[C@@H](n2cnc3c2N=CNC[C@H]3O)C[C@@H]1O` [Pentostatin], the difference in excitability in assay [1] is 4.36. Further, in assay [2], the “difference in startle response” value is -6.74. The “difference in activity during first hour” value in assay [3] worked out at 2.27. In assay [4], the “difference in habituation” value was 0.584. For the same compound, in assay [5], the difference was determined as 3.35.
For `CC(C)c1c(C(=O)Nc2ccccc2)c(-c2ccccc2)c(-c2ccc(F)cc2)n1CC[C@@H](O)C[C@@H](O)CC(=O)O` [Atorvastatin (calcium salt hydrate)], in that order: 2, -0.915, -6.37, -0.794 and -0.114.
For the compound `CC(C)(Oc1ccc(C(=O)c2ccc(Cl)cc2)cc1)C(=O)O` [Fenofibric Acid], the difference in excitability in assay [1] amounted to 2.08. In addition, the “difference in startle response” value in assay [2] was determined as 4.69. In assay [3], the “difference in activity during first hour” value worked out at 11.8. The “difference in habituation” value in assay [4] is 0.387. The difference in assay [5] amounted to 6.16.
The compound `CCCNC(C)C(=O)Nc1c(C)csc1C(=O)OC` (stereo not given) [Articaine (hydrochloride)] registered a difference in excitability in assay [1] of 2.22. The “difference in startle response” value in assay [2] is -2.43. Further, the “difference in activity during first hour” value in assay [3] was found to be 5.22. In assay [4], the “difference in habituation” value stood at 0.219. The difference in assay [5] is -0.0299.
In assay [1], `CN(C)C(=O)N[C@H]1CC[C@H](CCN2CCN(c3cccc(Cl)c3Cl)CC2)CC1` [Cariprazine (hydrochloride)] gave a difference in excitability of 11.3. Moreover, the “difference in startle response” value in assay [2] was -2.66. Besides, in assay [3], the “difference in activity during first hour” value was -2.12. Besides, the “difference in habituation” value in assay [4] was -3.39. In assay [5], the difference was -1.22.
Compound `C[C@H]1O[C@H](O[C@H]2[C@H](O)[C@@H](O)[C@@H](O[C@H]3[C@H](O)[C@@H](O)C(O)O[C@@H]3CO)O[C@@H]2CO)[C@H](O)[C@@H](O)[C@@H]1N[C@H]1C=C(CO)[C@@H](O)[C@H](O)[C@H]1O` (stereo not given in full) [Acarbose] came in with a difference in excitability in assay [1] of 11. The “difference in startle response” value in assay [2] is -8.81. The “difference in activity during first hour” value in assay [3] is -0.68. The “difference in habituation” value in assay [4] was -4.5. For the same compound, in assay [5], the difference worked out at 4.03.
`Nc1nc(F)nc2c1ncn2[C@@H]1O[C@H](COP(=O)(O)O)[C@@H](O)[C@@H]1O` [Fludarabine Phosphate] had a difference in excitability in assay [1] of 2.14. In addition, the “difference in startle response” value in assay [2] is -0.759. For the same compound, the “difference in activity during first hour” value in assay [3] came to 3.53. In addition, the “difference in habituation” value in assay [4] was -5.41. In assay [5], the difference was 6.27.
As for `COc1ccc(NC(=O)c2ccc(C(=N)N(C)C)cc2)c(C(=O)Nc2ccc(Cl)cn2)c1` [Betrixaban], in assay [1], the difference in excitability was 11.6. For the same compound, the “difference in startle response” value in assay [2] turned out to be 2.94. In assay [3], the “difference in activity during first hour” value is 2.19. For the same compound, the “difference in habituation” value in assay [4] was 5.98. Further, the difference in assay [5] came to 7.59.
